# Bioassay records deposited in PubChem by National Center for Advancing Translational Sciences (NCATS).
# Luciferase inh: Photinus pyralis luciferase inhibition. purified P. pyralis luciferase, luminescence, biochemical. P08659. Potency, µM (top dose mostly 115 µM), usual class: inhibitors. AID 1347043. 76,000 tested, 2.5% active; also: nearly all actives have a fitted effect of over 65% in size
#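 Luminescence read by CCD imager after adding enzyme (10nM final) to wells holding compound, titrated in qHTS. Substrates 10uM each D-luciferin and ATP; buffer 50mM Tris acetate pH 7.5, 10mM Mg acetate, Tween-20, BSA.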
# NIH3T3 tox: cytotoxic compounds in NIH 3T3 cells. 94,000 tested, 4.3% active. AID 1345082. NIH 3T3 viability, CellTiter-Glo ATP luminescence, 48-72 h. Potency, µM (doses to about 96.7 µM), for the others: at the top dose activity change, negative = cytotoxicity, usual class: inhibitors; also: nearly all actives have a fitted effect of over 55% in size
#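 Luminescent ATP readout (CellTiter-Glo, 10 min RT) after 48 or 72 hr compound exposure of NIH 3T3 cells seeded at 400 cells/well in 1536-well format; quantitative HTS.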
# NPR1 antag: antagonists of human natriuretic peptide receptor Npr1; P16066; HEK293 hNpr1 GloSensor cGMP, ANP-stimulated luminescence; Potency, µM (titrated, usually from 46.3 µM), without a hit: at the highest dose activity change, negative = inhibition, most hits filed as inhibitors; 76,000 tested, 1.6% active; calls by dose curve; also: nearly all actives have a fitted effect of over 60% in size
# Target sequence (P16066 whole entry, looked up): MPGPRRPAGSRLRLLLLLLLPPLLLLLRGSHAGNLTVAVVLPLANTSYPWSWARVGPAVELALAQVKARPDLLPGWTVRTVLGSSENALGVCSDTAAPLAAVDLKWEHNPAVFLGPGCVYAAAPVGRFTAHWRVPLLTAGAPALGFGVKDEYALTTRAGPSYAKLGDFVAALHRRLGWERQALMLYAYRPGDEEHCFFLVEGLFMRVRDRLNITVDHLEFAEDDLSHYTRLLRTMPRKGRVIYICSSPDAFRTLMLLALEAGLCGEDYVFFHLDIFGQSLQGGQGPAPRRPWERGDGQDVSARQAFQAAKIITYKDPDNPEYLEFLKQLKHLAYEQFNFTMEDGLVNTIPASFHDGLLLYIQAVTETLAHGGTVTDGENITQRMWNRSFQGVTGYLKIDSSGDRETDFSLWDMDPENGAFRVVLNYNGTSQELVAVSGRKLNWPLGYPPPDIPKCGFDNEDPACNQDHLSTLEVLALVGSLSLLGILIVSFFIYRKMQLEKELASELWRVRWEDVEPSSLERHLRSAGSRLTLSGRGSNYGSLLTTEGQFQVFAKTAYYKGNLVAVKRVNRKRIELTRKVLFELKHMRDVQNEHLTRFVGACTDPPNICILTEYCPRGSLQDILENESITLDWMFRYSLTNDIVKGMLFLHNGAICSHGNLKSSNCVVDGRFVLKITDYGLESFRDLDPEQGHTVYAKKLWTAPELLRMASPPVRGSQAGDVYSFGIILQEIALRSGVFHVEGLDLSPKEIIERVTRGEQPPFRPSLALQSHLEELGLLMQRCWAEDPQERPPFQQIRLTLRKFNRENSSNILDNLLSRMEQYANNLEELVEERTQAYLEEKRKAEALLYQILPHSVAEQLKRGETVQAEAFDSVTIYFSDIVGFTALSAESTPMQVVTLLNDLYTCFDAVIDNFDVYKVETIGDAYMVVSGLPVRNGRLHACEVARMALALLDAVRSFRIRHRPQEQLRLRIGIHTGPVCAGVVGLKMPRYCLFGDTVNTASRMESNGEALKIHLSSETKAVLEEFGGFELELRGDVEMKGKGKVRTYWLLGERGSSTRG
#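 Compound pre-incubated 30 min at room temperature on GloSensor-loaded HEK293 cells stably carrying hNpr1 and the pGS-40F cGMP biosensor. Stimulation uses hNppA at 0.1 nM final; luminescence is taken at baseline and 20 min post-agonist.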
# HEK293 tox: kills HEK 293 cells; 94,000 tested, 6.6% active; Potency, µM (highest dose often 115 µM), without a hit: top-dose activity change, negative = cytotoxicity, usual class: inhibitors; AID 1345083; HEK 293 viability, ATP luminescence (CellTiter-Glo), 48-72 h; also: nearly all actives have a fitted effect of over 60% in size
#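 Read-out: CellTiter-Glo ATP luminescence. Cells: HEK 293, 250 cells/well. Exposure: 48 or 72 hr, 37 degree Celsius.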
# Numbers without * were called inactive; i = inactive; ? = inconclusive; . = no result shown; ! = a repeat was not active; [ ] = dose if it differs, or a comment. Rows were chosen to be rich in hits. Some 11% of all compounds tested hit in one or more screens of this group. Unless noted, calls follow the shape of the dose curve; as a rule, active = well fitted curve in the direction sought with a large enough effect; inconclusive = small, poorly fitted or top-dose-only effect, or another doubt; inactive = no such curve, though single readings can be large; an effect the other way counts as inactive or inconclusive. % is scaled to controls: 0 for no effect and ±100 for the full control effect; potency is read from the fitted curve at half-maximal effect.
SMILES,Luciferase inh,NIH3T3 tox,NPR1 antag,HEK293 tox
CCc1cc(=O)n(CC(=O)N2CCN(c3ccccc3F)CC2)c(N2CCOCC2)n1,i,?,-23.5%,39.8µM*
CC(=O)N1CCN(c2cc(-c3noc([C@@H]4CCCN4Cc4ccc(C(F)(F)F)cc4)n3)ccn2)CC1,i,-35.3%,-15.0%,28.2µM*
Fc1cccc(-c2cc(-c3cn[nH]c3)c3cncn3c2)c1,i,?,-13.3%[70.6 µM],?
Cn1cc(-c2ccc3c(n2)CN(Cc2ccc(C(F)(F)F)cc2)C(=O)CO3)cn1,i,31.6µM*,-16.2%[70.6 µM],?
CCOC(=O)[C@@H]1[C@@H](OC)C(=O)N(C)C12CCN(C(=O)OCc1ccccc1)CC2,.,?,.,-22.3%
O=C(NCc1cccnc1)c1nc2sccn2c1-c1ccc(F)cc1,.,-15.2%,.,1.4%
COc1ccccc1-c1cccc(C(=O)N2CCC[C@H]2C(=O)NC2CCCC2)c1,.,-4.3%,.,-7.3%
CCOc1ccccc1C(=O)N1CCC[C@H]1c1nc(-c2ccc(F)cc2)no1,i,?,-1.1%,35.5µM*
Cc1nn(-c2ccccc2)c2c1C(C(C)C)N(C1CCCN([S+](=O)([O-])c3cccc(C(F)(F)F)c3)C1)C2=O (centres undefined),.,-22.0%,.,-9.1%
Cc1ccc(S(=O)(=O)N2CCC(OC3CCN(Cc4ccccc4)CC3)CC2)c(C)c1,i,31.6µM*,-15.9%,?
COc1ccc(Nc2ccc3c(n2)CN(Cc2nc4ccccc4s2)C(=O)CO3)cn1,?,?,?,50.1µM*
Cc1cccc(-c2cccc(CN3CCC(NC(=O)C(C)(C)C)CC3)c2)c1,.,?,.,44.7µM*
CN1C(=O)C2(CCN(Cc3ccc(C#N)cc3)C2)c2ccccc21 (centres undefined),i,?,7.5%[70.6 µM],?
COCCNC(=O)c1c(C)oc2c1CN(Cc1cccc(F)c1)CC2,i,?,0.6%,?
COc1ccc(Nc2nc(-c3c(C)noc3C)cc3cc(CN(C)C)oc23)cn1,i,79.4µM*,-1.2%[70.6 µM],79.4µM*
O=[N+]([O-])c1cccc(-c2noc([C@@H]3Cc4nc[nH]c4CN3)n2)c1,44.7µM*!,-28.1%[174 µM],1.6%[70.6 µM],?
CC1=C[C@@H](CNC(=O)CCC(=O)O)[C@H](C(C)C)C[C@H]1CC(=O)NCc1cccnc1,i,-3.4%[138 µM],-1.1%[70.6 µM],-8.6%[172 µM]
COc1ccc(-c2noc([C@@H](C)NC(=O)c3nc4ccccc4s3)c2C(=O)O)cc1,?,-13.0%,-1.6%,?
O=C(NCCN1CCCCC1)c1ccc(-c2ccc(N3CCSCC3)nc2)cc1,i,28.2µM*,-20.7%,35.5µM*
C=CCOC(=O)C1=C(C)N=C2SC=C(CC(=O)NC3CC3)N2C1c1cc(C)ccc1C (centres undefined),i,-14.6%,?,?
COCCNc1ncc(-c2ccc(OC)cc2)c2c1OCC2,44.7µM*,?,5.1%[70.6 µM],?
Cn1nc(C(=O)N2CCCN(c3cc(-c4ccccc4)[nH]n3)CC2)c2ccccc21,i,?,-2.2%,28.2µM*
COCCNc1ncccc1-c1noc([C@@H]2CCCN2Cc2ccccn2)n1,i,?,3.3%[70.6 µM],22.4µM*
c1ccc(Oc2cc3c(cn2)NCCN(CC2CCOCC2)C3)cc1,i,-20.8%[138 µM],-0.3%[70.6 µM],?
Cc1ccc(CN2CCn3c(nn(-c4ccncc4)c3=O)C2)cc1,i,?,20µM*,?
SMILES,Luciferase inh,NIH3T3 tox,NPR1 antag,HEK293 tox
CCC1=Nc2cc(C(=O)NCCC(C)C)ccc2Sc2ccc(Br)cc21,i,?,-1.5%,?
CCCCc1ccc(NC(=O)CN2C(=O)NC(c3ccccc3OCC)C3=C2COC3=O)cc1 (centres undefined),i,31.6µM*,-2.1%,31.6µM*
CCCCCC(=O)Nc1ccc([C@H]2OCC(=O)N(Cc3nccn3C)[C@@H]2CO)cc1,70.8µM*,-18.1%[174 µM],9.5%[70.6 µM],-14.9%[172 µM]
Cc1ccc(-c2c(C(=O)NCc3cccs3)nc3sccn23)cc1,.,-11.1%[138 µM],.,?
O=[N+]([O-])c1cccc(-c2noc([C@@H]3C[C@@H](O)CN3CC3CCCCC3)n2)c1,i,?,-11.7%[70.6 µM],63.1µM*
O=C(NC1CCCN(c2cc(-c3ccc(Cl)cc3)[nH]n2)C1)c1ccc2c(c1)OCO2 (centres undefined),?,?,-20.8%,44.7µM*
COc1ccc(C(=O)N2CCC(c3n[nH]c(=O)n3-c3ccc(C)cc3)CC2)cc1OC,i,?,0.0%,32.7%
O=C(C1CCCN([S+](=O)([O-])c2cccc(C(F)(F)F)c2)C1)N1CCC(N2CCOC2=O)CC1 (centres undefined),.,-34.7%,.,?
Cc1cccc(C)c1-c1nc(C(=O)N2CCOCC2)n2ccccc12,.,-23.7%,.,-19.5%
Cc1noc(C)c1-c1cccc(CCOc2cnc3c(ccn3CC(=O)O)c2)c1,i,50.1µM*,-1.7%[70.6 µM],?
COCCCNC(=O)c1cn2cc(-c3cccnc3)sc2n1,.,?,.,i
Cc1ccc(C2c3cc(OCc4nc(C(=O)NCC(C)C)co4)ccc3CCN2C(=O)C2CC2)cc1 (centres undefined),i,?,-1.1%,39.8µM*
Cn1nc(-c2ccncc2)cc1NC(=O)c1ccc(C(F)(F)F)cc1,.,?,.,11.2µM*
COc1ccc(C(=O)N2CCC(c3n[nH]c(=O)n3-c3ccc(C)cc3)CC2)cn1,i,28.2µM*,0.0%,-4.4%
COCC1CCN(S(=O)(=O)N2CCCCC2CCc2ccccc2)CC1 (centres undefined),i,?,-22.2%,44.7µM*
Cn1ccc2c(C(=O)NCc3cccnc3)nc(-c3cccc(O)c3)cc21,i,?,-20.7%[70.6 µM],?
COCCNc1ncc(-c2ccc(F)cc2)c2c1OCC2,15.8µM*,?,0.7%[70.6 µM],?
CC(=O)Nc1cccc(-c2ccc3c(n2)CN(Cc2nc4ccccc4s2)C(=O)CO3)c1,?,?,-6.6%,?
NC(=O)[C@H](CC1CCCCC1)NC(=O)[C@@H]1CN(S(=O)(=O)c2ccccc2)CCN1S(=O)(=O)c1ccccc1,i,?,0.4%,-27.3%
Cc1ccc2c(c1)nc1n2[C@@H](CNCc2nccn2C)COC1,i,4.5%[138 µM],5.4%[70.6 µM],i
Cc1ccc(C)c(CNC(=O)[C@@H]2CN(S(C)(=O)=O)C[C@H]2c2ccncc2)c1,.,-23.0%,.,-5.3%
CN(C)c1nccnc1OC1CCN(C(=O)CCCc2ccccc2)C1 (centres undefined),?,-10.7%,0.6%,79.4µM*
CC(=O)N1CCCN(Cc2nnc(C(=O)N3CCC[C@@H]3c3cccc(F)c3)n2-c2cccnc2)CC1,i,22.4µM*,-0.9%,35.5µM*
CCN1C(=O)C2(CCN(S(=O)(=O)c3ccc(C)c(F)c3)CC2)c2ccccc21,i,-4.8%,0.8%,15.6%
